Experimental data reported in PubChem BioAssay (NCI).
About 83,000 compounds went through this panel and 20% of them were active in at least one assay; those are over-represented in the sample as a whole.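 For each line, cells grew in 96-well plates with the test compound present at a single concentration for 48 hours.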 Active and inactive are the calls of the source. How the source made its calls: active means growth percent below 10; inactive means the rest.

System: HL-60(TB) leukemia
Assay: NCI-60 one-dose screen, 48 h (100 = growth as untreated, 0 = no growth, -100 = all killed)
Settings: 10 µM unless noted

| SMILES | growth |
| --- | --- |
| c1coc([C@@H]2C[C@@H]3Cc4ccc5ccccc5c4N2O3)c1 | 100% (inactive) |
| COc1ccc(-c2nnc(SCC(=O)NC3=NN=C(c4ccccc4)CS3)o2)cc1 | 90.9% (inactive) |
| CC[C@@H](C)OC(=O)c1nn(C(C)=O)c2ccccc12 | 120% (inactive) |
| CCOC(=O)/C(C#N)=C1/NNC(=Nc2cccnc2)S1 | 102% (inactive) |
| CN(C)CCOc1nc2c3ccncc3cc(-c3cccc(Cl)c3)c2c2cnccc12 | 33.4% (inactive) |
| CN(C)CCn1c2ccc(Br)cc2c2nc3ccccc3nc21 | 26.2% (inactive) |
| C#Cc1cccc(NC(=O)C2CCCCN2C(=O)CCl)c1 (stereo not given) | -31.6% [8.25 µM] (active) |
| O=C(Nc1ccc2ncsc2c1)c1csc(Nc2ccc3[nH]ncc3c2)n1 | 9.68% (active) |
| O=C(CCCCCCN1CC(=O)N2[C@H](c3ccc(Cl)cc3)c3[nH]c4ccccc4c3C[C@@H]2C1=O)NO | 1.54% (active) |
| CCCCN(CCCC)C(=O)CC | 97.3% (inactive) |
| FC(F)(F)c1nc2c(NCc3ccc(-c4ccccc4)cc3)cccc2[nH]1 | 21.1% (inactive) |
| COc1ccc(C(=O)Nc2ncc(Cc3ccc(Cl)cc3)s2)cc1 | -11% (active) |
| O=C(O)C(c1ccccc1)C(O)c1ccccc1 (stereo not given) | 97.8% (inactive) |
| Cc1ccc2nc(CN(CCN(Cc3nc4ccc(C)cc4[nH]3)Cc3nc4ccc(C)cc4[nH]3)Cc3nc4ccc(C)cc4[nH]3)[nH]c2c1 | -67.7% (active) |
| Clc1cc(Cl)cc(-c2cnc3nonc3n2)c1 | 10.9% (inactive) |
| CCc1ccccc1NC(=O)c1sc2nc3c(cc2c1N)C(=O)CCC3 | -10.3% (active) |
| O=C1c2cc3c(cc2-c2c1c1ccc(F)cc1c(=O)n2CCCN1CCOCC1)OCO3 | 13.7% (inactive) |
| Nc1ccc(S(=O)(=O)Nc2cc(I)cc(I)c2)cc1 | -75% (active) |
| COc1cc(-c2c(C#N)c(N)n3c(nc4ccccc43)c2C#N)cc(Br)c1OC | 62.9% (inactive) |
| COc1ccc2c(c1)C(=O)/C(=C/c1cccc(OCC(=O)c3ccc([N+](=O)[O-])cc3)c1)CO2 | -46.6% (active) |

| SMILES | growth |
| --- | --- |
| CC(C)=CCCC(C)c1ccc(C)c2c1OCN(CCCCCO)C2 (stereo not given) | 51.7% (inactive) |
| N=C1S/C(=C/c2ccc(-c3ccc4c(c3)C(=O)NC4=O)o2)C(=O)N1c1ccc(Br)cc1 | 50.5% (inactive) |
| N#CC1=C(N)Oc2c(sc3c(Br)cccc23)C1c1ccc(Br)cc1 (stereo not given) | 6.12% (active) |
| Cc1nnc(Nc2ccc(NC(=O)Nc3ccc(Cl)cc3)cc2)c2ccccc12 | -34.8% (active) |
| Cc1cccc2c1O/C(=C\c1ccc([N+](=O)[O-])o1)C2=O | -25.7% (active) |
| C=C(CNCCc1ccc(O)cc1)[C@@H]1CC[C@]2(COC3CCCCO3)CC[C@]3(C)[C@H](CC[C@@H]4[C@@]5(C)CCC(N)C(C)(C)[C@@H]5CC[C@]43C)[C@@H]12 (stereo not given in full) | -75.6% (active) |
| COc1ccc(-c2nn(-c3cccc(Cl)c3)cc2/C=C2\C(=N)N(c3ccccc3)N=C2N)cc1 | 9.27% (active) |
| CCCN1CCN(c2ccc3nc(-c4ccc5nc(-c6cc(OC)c(OC)c(OC)c6)[nH]c5c4)[nH]c3c2)CC1 | 97.4% (inactive) |
| CC(=O)c1ccc(Nc2nc(NCCO)nc(Nc3ccc(Cl)cc3)n2)cc1 | 103% (inactive) |
| C=CCN=C1NC(=O)/C(=C/c2cc(C(C)(C)C)c(O)c(C(C)(C)C)c2)S1 | 54.3% (inactive) |
| COc1cc2c(Nc3ccc(Br)cc3F)ncnc2cc1OCC1CCN(C)CC1 | 0.964% (active) |
| Fc1ccc(NCc2nnc(-c3ccc(Cl)cc3)o2)cc1 | 69.5% (inactive) |
| CCN(CC)CCCNc1cccc2c(C)cc(OC)nc12 | 106% (inactive) |
| COc1ccc(-c2cc(-c3nnc(SCC(=O)Nc4ccc(/C(C)=N\O)cc4)n3-c3ccccc3)c3cc(OC)ccc3n2)cc1 | 31.8% (inactive) |
| Oc1ccc(Cl)cc1C(c1cc(Cl)ccc1O)C(Cl)(Cl)Cl | 69% (inactive) |
| O=C1c2ccccc2NC(c2cn(-c3ccccc3)nc2-c2cccs2)N1Cc1ccccc1 (stereo not given) | -6.57% (active) |
| CN1C(=O)/C(=C/c2ccc(C(=O)Nc3ncc(Cc4cccc(Cl)c4)s3)cc2)SC1=S | 88.2% (inactive) |
| O=C(Nc1ccc(Cl)cc1F)c1cc(Cl)ccc1O | -48% (active) |
| COc1cccc(C2CC(=O)Nc3c2c(C)nn3-c2nc3ccccc3[nH]2)c1OC (stereo not given) | 18.9% (inactive) |
| O=c1ccn2c(n1)OC1CC2OC1COC(c1ccccc1)(c1ccccc1)c1ccccc1 (stereo not given) | 89.2% [100 µM] (inactive) |
